Measurements taken from PubChem BioAssay (EPA / NIEHS).
Results filed as inconclusive are left out. Calls of active or inactive are those of the source. How the source made its calls: active means hit-call score of the fitted dose curve at least 0.9, where 1 is the maximum; inconclusive means response in the unintended direction; inactive means score below 0.9.

What was measured:
[1] = ATG_M_06_XSP1: Attagene TRANS-FACTORIAL Multi-Species (XSP1) HepG2 Assay for M06 Transcription Factor (Internal Marker) (AID 2283790)
Procedure, shortened: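 This background-control readout tracks M06 reporter mRNA, measured by RT-PCR and capillary electrophoresis. HepG2 cells transiently carrying the GAL4-UAS reporter panel were dosed for 24 h with 3 nM 6-alpha-fluorotestosterone added for partial AR stimulation; increases were scored relative to DMSO.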

[2] = ATG_M_61_XSP1: Attagene TRANS-FACTORIAL Multi-Species (XSP1) HepG2 Assay for M61 Transcription Factor (Internal Marker) (AID 2283797)
Procedure, shortened: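 Background-control readout: reporter transcripts measured by RT-PCR and capillary electrophoresis 24 h after dosing transiently transfected HepG2 multi-reporter cells, with 3 nM 6-alpha-fluorotestosterone present. Fitted in the positive direction relative to DMSO.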

[3] = target: frog Thyroid hormone Receptor alpha (TRa), thra-a (gene 397942) (UniProt P15204); assay: ATG_frTRa_XSP1: Attagene TRANS-FACTORIAL Multi-Species (XSP1) HepG2 Assay for frog Thyroid hormone Receptor alpha (TRa) (AID 2283804)
Procedure: (§1) ATG_XSP1_multi-species_TRANS is a cell-based, multiplexed assay created by modifying the existing Attagene TRANS-FACTORIAL system to include a panel of nuclear receptors from some or all the following species: human (Homo sapiens), mouse (Mus musculus), frog (Xenopus laevis), zebrafish (Danio rerio), chicken (Gallus gallus), and turtle (Chrysemys picta). The ECOTOX-FACTORIAL format uses HepG2, a human liver cell line, with measurements taken at 24 hours after chemical dosing in a 24-well plate. Xsp1 included 3 nM 6-alpha-fluorotestosterone to partially stimulate the androgen receptor.ATG_frTRa_XSP1 is one of 29 assay components measured or calculated from the ATG_XSP1_multi-species_TRANS assay. It is designed to make measurements of mRNA induction, a form of inducible reporter, as detected with fluorescence intensity signals by Reverse transcription polymerase chain reaction (RT-PCR) and Capillary electrophoresis technology.The assay endpoint ATG_frTRa_XSP1 was analyzed in the positive analysis fitting direction relative to DMSO as the negative control and baseline of activity. Using a type of inducible reporter, measures of mRNA for gain-of-signal activity can be used to understand the reporter gene at the transcription factor-level as they relate to the gene TR. Furthermore, this assay endpoint can be referred to as a primary readout, because this assay has produced multiple assay endpoints where this one serves a reporter gene function. […]
Human liver HepG2 cells are transiently transfected with multiple reporter transcription units (MRTUs) in 6-well plates using FuGene 6 reagent (Roche; 3 ml FuGene/1 mg DNA). […] A major difference between the CIS and TRANS system is that in CIS activities of endogenous TFs are measured, whereas the TRANS assay evaluates changes in activities of exogenous, chimeric NR-Gal4 proteins. […] The fragments were purified using Qiaquick PCR columns (Qiagen), analyzed on an ABI 3130xL genetic analyzer (Applied Biosystems) with peak positions identified by using a set of X-rhodamine (ROX)-labeled MapMarker1000 molecular weight standards (BioVentures). […]

[4] = test system: turtle Thyroid Hormone Receptor, alpha (TRa), gene 101949057; assay: ATG_trTRa_XSP1: Attagene TRANS-FACTORIAL Multi-Species (XSP1) HepG2 Assay for turtle Thyroid Hormone Receptor, alpha (TRa) (AID 2283806)
Procedure, shortened: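 After 24 h chemical exposure, reporter transcripts were measured by RT-PCR with fluorescent primer extension, HpaI digestion and capillary electrophoresis. Cells were transiently transfected HepG2 expressing exogenous NR-Gal4 chimeras; medium contained 3 nM 6-alpha-fluorotestosterone; fitted upward relative to DMSO.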

[5] = ATG_M_32_XSP1: Attagene TRANS-FACTORIAL Multi-Species (XSP1) HepG2 Assay for M32 Transcription Factor (Internal Marker) (AID 2283799)
Procedure, shortened: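 Reporter transcripts from the M32 internal-control unit measured by RT-PCR, FAM labelling, HpaI digestion and capillary electrophoresis after 24 h compound exposure of transfected HepG2, 3 nM 6-alpha-fluorotestosterone included; DMSO baseline, positive-direction fit.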

[6] = target: Peroxisome proliferator-activated receptor gamma (Homo sapiens) (UniProt P37231); assay: ATG_hPPARg_XSP1: Attagene TRANS-FACTORIAL Multi-Species (XSP1) HepG2 Assay for human Peroxisome Proliferator-activated Receptor gamma (PPARg) (AID 2283800)
Procedure, shortened: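 Reporter mRNA induction, measured by RT-PCR with capillary electrophoresis 24 h after dosing, scored as gain over DMSO. Transfected HepG2 cells express exogenous NR-Gal4 chimeras driving GAL4-UAS reporters; medium includes 3 nM 6-alpha-fluorotestosterone.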

[7] = target: mouse Peroxisome Proliferator-activated Receptor gamma (PPARg), Pparg (gene 19016) (UniProt P37238); assay: ATG_mPPARg_XSP1: Attagene TRANS-FACTORIAL Multi-Species (XSP1) HepG2 Assay for mouse Peroxisome Proliferator-activated Receptor gamma (PPARg) (AID 2283802)
Procedure, shortened: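 Readout is reporter mRNA induction, measured by RT-PCR with 6-FAM labelling, HpaI digestion and capillary electrophoresis, 24 h post-dose relative to DMSO. Transient multi-reporter transfection of human HepG2 with mouse PPARg–GAL4 fusion; 3 nM 6-alpha-fluorotestosterone included.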

[8] = target: Nuclear receptor subfamily 1 group I member 2 (Mus musculus) (UniProt O54915); assay: ATG_mPXR_XSP1: Attagene TRANS-FACTORIAL Multi-Species (XSP1) HepG2 Assay for mouse Pregnane X Receptor (PXR) (AID 2283803)
Procedure, shortened: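 Transiently transfected HepG2 cells expressing a receptor-Gal4 chimera drive a GAL4-UAS reporter; 3 nM 6-alpha-fluorotestosterone included. Reporter mRNA read 24 h post-dose by RT-PCR and capillary electrophoresis; gain of signal relative to DMSO.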

[9] = test system: zebrafish Peroxisome Proliferator-activated Receptor gamma (PPARg), gene 557037; assay: ATG_zfPPARg_XSP1: Attagene TRANS-FACTORIAL Multi-Species (XSP1) HepG2 Assay for zebrafish Peroxisome Proliferator-activated Receptor gamma (PPARg) (AID 2283801)
Procedure, shortened: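 Trans-activation readout of chimeric zebrafish PPARg–GAL4 in transiently transfected human HepG2 cells, 24 h chemical exposure (medium includes 3 nM 6-alpha-fluorotestosterone). Reporter transcripts measured by RT-PCR and capillary electrophoresis, fitted as gain over DMSO.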

[10] = target: human Thyroid hormone Receptor alpha (TRa), THRA (gene 7067) (UniProt P10827); assay: ATG_hTRa_XSP1: Attagene TRANS-FACTORIAL Multi-Species (XSP1) HepG2 Assay for human Thyroid hormone Receptor alpha (TRa) (AID 2283805)
Procedure: as §1, with “receptor.ATG_hTRa_XSP1” for “receptor.ATG_frTRa_XSP1”, “ATG_hTRa_XSP1” for “ATG_frTRa_XSP1”, “Using a type of inducible reporter, measures of mRNA for gain-of-signal activity can be used to understand the reporter gene at the transcription factor-level as they relate to the gene TR.” left out

Measured: AC50

Chain of frog Thyroid hormone Receptor alpha (TRa), thra-a (gene 397942) (P15204 whole entry, looked up): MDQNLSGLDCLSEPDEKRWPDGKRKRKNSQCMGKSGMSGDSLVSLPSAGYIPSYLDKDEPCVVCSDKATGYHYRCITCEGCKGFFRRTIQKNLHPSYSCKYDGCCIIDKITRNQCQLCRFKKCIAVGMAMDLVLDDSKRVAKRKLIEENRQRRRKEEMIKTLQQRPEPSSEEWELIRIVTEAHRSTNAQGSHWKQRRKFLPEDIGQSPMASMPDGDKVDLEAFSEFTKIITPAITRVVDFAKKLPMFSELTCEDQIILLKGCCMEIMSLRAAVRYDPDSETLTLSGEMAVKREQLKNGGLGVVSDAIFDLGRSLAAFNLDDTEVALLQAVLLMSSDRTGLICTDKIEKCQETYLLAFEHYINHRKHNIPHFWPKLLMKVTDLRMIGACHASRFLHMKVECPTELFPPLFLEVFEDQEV
Chain of mouse Peroxisome Proliferator-activated Receptor gamma (PPARg), Pparg (gene 19016) (P37238 whole entry, looked up, the tested form may be a part): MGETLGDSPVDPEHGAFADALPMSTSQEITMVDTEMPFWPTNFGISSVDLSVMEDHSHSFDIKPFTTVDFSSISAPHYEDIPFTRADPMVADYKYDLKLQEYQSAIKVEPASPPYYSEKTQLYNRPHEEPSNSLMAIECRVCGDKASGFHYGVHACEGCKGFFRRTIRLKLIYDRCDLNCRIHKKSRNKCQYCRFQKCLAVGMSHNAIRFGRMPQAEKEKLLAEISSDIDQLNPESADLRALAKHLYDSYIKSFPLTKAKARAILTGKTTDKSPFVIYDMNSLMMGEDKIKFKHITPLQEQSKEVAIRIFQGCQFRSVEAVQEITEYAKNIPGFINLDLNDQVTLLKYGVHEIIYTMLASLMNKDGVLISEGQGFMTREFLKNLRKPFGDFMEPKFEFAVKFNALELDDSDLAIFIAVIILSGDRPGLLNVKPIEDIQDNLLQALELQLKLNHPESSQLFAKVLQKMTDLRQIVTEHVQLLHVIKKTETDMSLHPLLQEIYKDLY
Chain of Nuclear receptor subfamily 1 group I member 2 (Mus musculus) (O54915 whole entry, looked up, the tested form may be a part): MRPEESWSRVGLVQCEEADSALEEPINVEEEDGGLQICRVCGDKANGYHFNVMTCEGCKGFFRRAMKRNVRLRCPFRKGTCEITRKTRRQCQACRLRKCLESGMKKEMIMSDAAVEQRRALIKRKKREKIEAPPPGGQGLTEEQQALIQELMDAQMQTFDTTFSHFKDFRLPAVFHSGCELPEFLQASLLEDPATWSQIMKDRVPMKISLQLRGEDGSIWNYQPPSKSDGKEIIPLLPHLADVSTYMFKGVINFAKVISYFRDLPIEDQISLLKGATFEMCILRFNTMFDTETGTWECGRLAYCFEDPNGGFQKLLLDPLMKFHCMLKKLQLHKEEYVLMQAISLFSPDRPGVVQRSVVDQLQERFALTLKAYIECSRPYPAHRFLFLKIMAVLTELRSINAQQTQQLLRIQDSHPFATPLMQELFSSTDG
Chain of human Thyroid hormone Receptor alpha (TRa), THRA (gene 7067) (P10827 whole entry, looked up): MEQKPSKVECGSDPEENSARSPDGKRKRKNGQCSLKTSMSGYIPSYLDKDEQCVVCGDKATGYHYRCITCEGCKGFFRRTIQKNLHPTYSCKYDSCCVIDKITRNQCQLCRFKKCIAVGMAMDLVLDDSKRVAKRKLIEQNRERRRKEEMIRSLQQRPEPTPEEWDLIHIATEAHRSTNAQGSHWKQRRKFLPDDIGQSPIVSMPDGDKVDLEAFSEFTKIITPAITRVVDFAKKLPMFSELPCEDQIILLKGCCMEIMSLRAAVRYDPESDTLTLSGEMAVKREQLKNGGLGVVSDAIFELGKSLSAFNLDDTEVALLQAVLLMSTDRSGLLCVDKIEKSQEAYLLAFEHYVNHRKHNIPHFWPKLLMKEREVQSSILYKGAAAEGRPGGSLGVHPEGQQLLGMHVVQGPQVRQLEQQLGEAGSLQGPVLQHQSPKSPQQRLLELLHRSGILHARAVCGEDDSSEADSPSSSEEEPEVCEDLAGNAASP
Chain of Peroxisome proliferator-activated receptor gamma (Homo sapiens) (P37231 whole entry, looked up, the tested form may be a part): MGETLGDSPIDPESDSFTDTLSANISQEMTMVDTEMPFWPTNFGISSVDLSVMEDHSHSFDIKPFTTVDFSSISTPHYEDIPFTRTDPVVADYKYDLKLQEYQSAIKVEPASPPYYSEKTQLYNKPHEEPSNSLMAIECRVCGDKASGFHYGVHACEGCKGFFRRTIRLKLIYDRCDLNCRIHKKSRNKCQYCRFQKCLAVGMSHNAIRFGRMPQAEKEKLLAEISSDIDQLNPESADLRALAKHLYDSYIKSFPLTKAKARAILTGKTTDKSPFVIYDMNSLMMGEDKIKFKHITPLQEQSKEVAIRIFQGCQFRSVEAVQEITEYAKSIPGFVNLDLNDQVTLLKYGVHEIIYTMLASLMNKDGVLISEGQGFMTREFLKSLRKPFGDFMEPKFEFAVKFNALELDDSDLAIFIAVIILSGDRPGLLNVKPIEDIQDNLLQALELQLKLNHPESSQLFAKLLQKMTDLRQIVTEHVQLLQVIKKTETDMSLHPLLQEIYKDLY

C[C@]12CC[C@@H]3c4ccc(O)cc4CC[C@H]3[C@@H]1CCC2=O
inactive: [1] | [2] | [3] | [4]

CC/C(=C(/CC)c1ccc(O)cc1)c1ccc(O)cc1
inactive: [1] | [2] | [3] | [4]

Cc1c2ccccc2c(C)c2c1ccc1ccccc12
active: [6] 23.2 µM | [7] 13.8 µM | [8] 0.828 µM
inactive: [1] | [2] | [5]

CC(C)(c1cc(Br)c(O)c(Br)c1)c1cc(Br)c(O)c(Br)c1
active: [9] 9.55 µM | [7] 2.06 µM | [3] 3.79 µM | [10] 3.39 µM
not listed: [6]
inactive: all other assays above
